Results filed as inconclusive are left out. Unmarked numbers belong to inactive results. Activity calls are given as the source filed them. Calls follow the shape of the dose curve; as a rule, active = well fitted cell-killing curve with a large enough effect; inconclusive = small, poorly fitted or top-dose-only effect; inactive = no such curve, though single readings can be large or run the other way. Numbered stars: 1 amine (or outer) side, 2 acyl side, 3 side chain; on linkers, the order of the positions; unused ones are H or OH. Bridge positions count the residues as written; N and C are the ends. Square brackets hold non-standard residues; d marks the D form. Peptide text beside a SMILES is read from it. I, II: the chains in the order shown. Actinocin(9to1) = Cc1c2oc3c(C)ccc(C(=O)[*:1])c3nc-2c(C(=O)[*:2])c(N)c1=O; NMeV = CN[C@H](C(=O)O)C(C)C; Sar = CNCC(=O)O
% is scaled to controls: 0 for no effect and ±100 for the full control effect; potency is read from the fitted curve at half-maximal effect.

The nature of the assay: qHTS of pediatric cancer cell lines to identify multiple opportunities for drug repurposing: Primary screen for MG 63 (6-TG R) cells (AID 1347105). Also: nearly all actives have a fitted effect of over 50% in size. Conditions: MG 63 (6-TG R) viability, CellTiter-Glo, 48 h; series mostly up to 46 µM; activity change, negative = cytotoxic: at the top concentration. The essentials: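 Luminescence from CellTiter-Glo served as readout of metabolically active cells after 48 h compound exposure. Titrations: MIPE 11-point, from 0.78 nM; NPC 8-point, from 0.59 nM (final). Concentration-response curves came straight from the primary screen.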
As for `CN(C)C(=S)SC(=S)N(C)C`, the Potency is 4.22 µM (active).
In the case of `CC(C)(C)CC(C)(C)c1ccc(OCCOCC[N+](C)(C)Cc2ccccc2)cc1`, the Potency is 26.6 µM (active).
In the case of `CCCCC(CC)CN=C(N)NC(N)=NCCCCCCN=C(N)NC(N)=NCC(CC)CCCC` (configuration not stated), the Potency was 6.68 µM (active).
As for `NC(=O)c1cc[n+](CC2=C(C(=O)[O-])N3C(=O)[C@@H](NC(=O)Cc4cccs4)[C@H]3SC2)cc1`, the “activity change, negative = cytotoxic” value was 13.1%.
On the same count and under the same terms, the figure for `CN=C(NC#N)NCCSCc1csc(N=C(N)N)n1` is -23.5%.
Consider `CN(C)CC/C=C1\c2ccccc2Sc2ccc(Cl)cc21`, for which the “activity change, negative = cytotoxic” value was -14.1%.
The same measure, in the same setting: as for `COc1c2occc2c(OC)c2c(=O)cc(C)oc12`, the figure is -12.5%; as for `Cc1c(C(N)=O)cc([N+](=O)[O-])cc1[N+](=O)[O-]`, 21.6%.
Same read-out and setting: the figure for `Nc1ccc(/C=C/c2ccc(N)cc2S(=O)(=O)O)c(S(=O)(=O)O)c1` is 9.42% [at 0.597 µM]; for `C[C@@H]1C[C@H]2[C@@H]3C[C@H](F)C4=CC(=O)C(Cl)=C[C@]4(C)[C@@]3(F)[C@@H](O)C[C@]2(C)[C@@]1(O)C(=O)CO` it is -3.38%.
For the molecule `CCC(C(=O)OCCN(CC)CC)c1ccccc1` (configuration not stated), the “activity change, negative = cytotoxic” value is 3.94%.
The same measure, in the same setting: as for `CCN1CCCC1=O`, the figure is -1.72%; as for `COc1cc(C(=S)N2CCOCC2)cc(OC)c1OC`, -11%.
Regarding `Cc1c(N(C)CS(=O)(=O)O)c(=O)n(-c2ccccc2)n1C`, the “activity change, negative = cytotoxic” value is -13%.
For the molecule `C[C@]12CC[C@@H]3c4ccc(O)cc4CC[C@H]3[C@@H]1C[C@@H](O)[C@@H]2O`, the “activity change, negative = cytotoxic” value was 0.517%.
Take `Cc1ccc(O)c2ncccc12`: the Potency was 10.6 µM (active).
With `OC[C@H]1O[C@@H](n2cnc3c(=S)nc[nH]c32)[C@H](O)[C@@H]1O`, the “activity change, negative = cytotoxic” value is -7.98%.
With `CC(=O)O[C@]1(C(C)=O)CC[C@H]2[C@@H]3C[C@H](C)C4=CC(=O)CC[C@]4(C)[C@H]3CC[C@@]21C`, the “activity change, negative = cytotoxic” value is -9.43%.
The same measure, in the same setting: as for `CCOC(=O)OC(C)OC1=C(C(=O)Nc2ccccn2)N(C)S(=O)(=O)c2ccccc21` (configuration not stated), the figure is 2.04%; as for `CC(=O)Oc1ccc2c(c1)CC[C@@H]1[C@@H]2CC[C@]2(C)[C@@H](O)CC[C@@H]12`, -16.1%; as for `COC(=O)CCc1ccc(OCC(O)CNC(C)C)cc1` (configuration not stated), -28.4%.
For `CCCCC(=O)O[C@]1(C(=O)CO)CC[C@H]2[C@@H]3CCC4=CC(=O)CC[C@]4(C)[C@H]3[C@@H](O)C[C@@]21C`, the “activity change, negative = cytotoxic” value was -12.7%.
In the case of `Cc1c(C)n(CCN(C)C)c2ccc(C(=O)OCCN(C)C)cc12`, the “activity change, negative = cytotoxic” value was -25.1%.
`COc1cc2c(cc1OC)[C@@H]1CC(=O)[C@@H](CC(C)C)CN1CC2`: the “activity change, negative = cytotoxic” value is -16.6%.
For the molecule `C=CCc1ccc(O)c(OC)c1`, the “activity change, negative = cytotoxic” value was -6.13%.
Consider `Cc1c2oc3c(C)ccc(C(=O)N[C@@H]4C(=O)N[C@H](C(C)C)C(=O)N5CCC[C@H]5C(=O)N(C)CC(=O)N(C)[C@@H](C(C)C)C(=O)O[C@@H]4C)c3nc-2c(C(=O)N[C@@H]2C(=O)N[C@H](C(C)C)C(=O)N3CCC[C@H]3C(=O)N(C)CC(=O)N(C)[C@@H](C(C)C)C(=O)O[C@@H]2C)c(N)c1=O` (I: T[dV]P[Sar][NMeV] / II: T[dV]P[Sar][NMeV]; ester I:1-I:C, II:1-II:C; linker I:N-II:N via Actinocin(9to1)), for which the Potency is 0.0335 µM (active).
With `CCCCCCCCCCCCCCCC[N+](C)(C)CC`, the Potency is 26.6 µM (active).
With `OC[C@H]1O[C@H](O[C@]2(CCl)O[C@H](CCl)[C@@H](O)[C@@H]2O)[C@H](O)[C@@H](O)[C@H]1Cl`, the “activity change, negative = cytotoxic” value is -23%.
With `CC(C)N=C(N)/N=C(\N)Nc1ccc(Cl)cc1`, the “activity change, negative = cytotoxic” value is -26.9%.
Regarding `NCCC(O)(P(=O)(O)O)P(=O)(O)O`, the “activity change, negative = cytotoxic” value was -25.3%.
Turning to `O=S1(=O)c2cccc3cccc(c23)N1CCCN1CCN(c2ccc(F)cc2)CC1`, the “activity change, negative = cytotoxic” value is -20.9%.
Same read-out and setting: the figure for `Cc1cccc(C)c1NC(=O)CN1CCN(CCCC(c2ccc(F)cc2)c2ccc(F)cc2)CC1` is -11.8%; for `Oc1cc(O)c2c(c1)O[C@H](c1ccc(O)c(O)c1)[C@H](O)C2` it is 15.1%; for `CCCOC(C(=O)OC1CCN(C)CC1)(c1ccccc1)c1ccccc1` it is -13.2%.
For the molecule `CC(=O)Oc1ccc(C(c2ccc(OC(C)=O)cc2)c2ccccn2)cc1`, the Potency is 0.211 µM (active).
For `Cc1cc2c(cc1CC(=O)c1sccc1S(=O)(=O)Nc1onc(C)c1Cl)OCO2`, the “activity change, negative = cytotoxic” value was -0.317%.
For `COc1cccc2c1C(=O)c1c(O)c3c(c(O)c1C2=O)C[C@@](O)(C(C)=O)C[C@@H]3O[C@H]1C[C@H](N)[C@H](O)[C@H](C)O1`, the Potency is 4.22 µM (active).

Values taken from PubChem BioAssay (NCATS).
